Source: PubChem BioAssay (NCI)
About 79,000 compounds went through this panel and 15% of them were active in at least one assay; those are over-represented in the sample as a whole. Activity calls are given as the source filed them. Cut-off read from the data, not from the text of the source: active = growth inhibition above about 70%; inactive = the rest.

How the values were obtained:
[1] = NCI Yeast Anticancer Drug Screen. Data for the rad52 strain (AID 147);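 note: 0% = growth of vehicle-treated control cultures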; conditions: S. cerevisiae rad52 mutant growth inhibition, stronger effect = higher value
Summary of the method: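 Here a repair-compromised yeast strain receives each compound; its growth is then quantified and normalised to vehicle-only controls.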

[2] = NCI Yeast Anticancer Drug Screen. Data for the wt1 strain (AID 149);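 note: 0% = growth of vehicle-treated wt1 cultures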; conditions: S. cerevisiae wt1 strain (SPY 50644) growth inhibition, stronger effect = higher value
Summary of the method: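 Readout: yeast growth inhibition, normalised to vehicle controls, in the wt1 strain exposed to test compounds.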

[3] = NCI Yeast Anticancer Drug Screen. Data for the rad50EPP+ strain (AID 151);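 note: 0% = growth of vehicle-treated control cultures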; conditions: S. cerevisiae rad50 mutant strain, stronger effect = higher value
Summary of the method: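 Read-out is yeast growth inhibition relative to vehicle; cells used were the rad50EPP+ strain.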

[4] = NCI Yeast Anticancer Drug Screen. Data for the mgt1 strain (AID 153); conditions: S. cerevisiae mgt1 mutant growth inhibition, stronger effect = higher value
Summary of the method: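 Measured: inhibition of mgt1 yeast growth by compound, normalized to vehicle-treated cultures.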

[5] = NCI Yeast Anticancer Drug Screen. Data for the rad50 strain (AID 155);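 note: 0% = growth of vehicle-only cultures of the same strain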; conditions: S. cerevisiae rad50 strain growth inhibition, stronger effect = higher value
Summary of the method: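 Compounds were tested on a yeast strain with an engineered DNA damage repair alteration; the reported value is growth inhibition normalised to vehicle treatment.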

[6] = NCI Yeast Anticancer Drug Screen. Data for the mec2-1 strain (AID 157); conditions: S. cerevisiae mec2-1 strain, stronger effect = higher value
Summary of the method: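 Using mec2-1 yeast: add compound, measure growth, express inhibition versus vehicle-treated cultures.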

[7] = NCI Yeast Anticancer Drug Screen. Data for the rad14 strain (AID 159);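 note: 0% = growth of vehicle-treated control cultures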; conditions: S. cerevisiae rad14 strain growth inhibition, stronger effect = higher value
Summary of the method: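 Compound-treated yeast with a defined DNA-repair lesion; growth inhibition normalised to vehicle-treated cultures.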

[8] = NCI Yeast Anticancer Drug Screen. Data for the sgs1 mgt1 strain (AID 161);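 note: 0% = growth of cultures given vehicle only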; conditions: S. cerevisiae sgs1 mgt1 strain, stronger effect = higher value
Summary of the method: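 Growth of a repair-deficient yeast mutant was monitored after compound treatment and expressed as inhibition relative to vehicle-treated cultures.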

[9] = NCI Yeast Anticancer Drug Screen. Data for the CLN2oe strain (AID 163);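 note: 0% = growth of vehicle-only control cultures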; conditions: S. cerevisiae CLN2oe strain, stronger effect = higher value
Summary of the method: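 Whole-cell yeast growth assay. A strain engineered for altered cell-cycle control received compound, and inhibition relative to vehicle-treated cultures was recorded.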

[10] = NCI Yeast Anticancer Drug Screen. Data for the cln2 rad14 strain (AID 165);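 note: 0% = growth equal to vehicle treated cultures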; conditions: S. cerevisiae cln2 rad14 strain, stronger effect = higher value
Summary of the method: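 Yeast strain cln2 rad14, bearing defects in cell cycle control and DNA repair, serves as the test system; values reflect growth inhibition compared with vehicle.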

[11] = NCI Yeast Anticancer Drug Screen. Data for the bub3 strain (AID 167); conditions: S. cerevisiae bub3 mutant strain, stronger effect = higher value
Summary of the method: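 Growth of a checkpoint-deficient yeast mutant is measured after compound exposure. Values represent inhibition relative to vehicle.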

[12] = NCI Yeast Anticancer Drug Screen. Data for the wt2 strain (AID 169);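 note: 0% = growth of vehicle-treated yeast cultures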; conditions: S. cerevisiae wt2 strain growth inhibition, stronger effect = higher value
Summary of the method: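 Treated yeast vs. vehicle-treated yeast: growth inhibition determined.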

[13] = NCI Yeast Anticancer Drug Screen. Data for the mlh1 strain (AID 171);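 note: 0% = growth of vehicle-treated control cultures of the same strain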; conditions: S. cerevisiae mlh1 strain growth inhibition, stronger effect = higher value
Summary of the method: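 A yeast strain with a defined genetic lesion serves as the test organism. Cultures receive compound or vehicle, and growth is measured.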

[14] = NCI Yeast Anticancer Drug Screen. Data for the sgs1 strain (AID 173);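 note: 0% = growth of vehicle-only control cultures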; conditions: S. cerevisiae sgs1 mutant, stronger effect = higher value
Summary of the method: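 A genetically defined yeast mutant is incubated with the test compound, and its growth is compared to that of the same strain given vehicle.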

[15] = NCI Yeast Anticancer Drug Screen. Data for the mlh1 rad18 strain (AID 175); conditions: S. cerevisiae mlh1 rad18 strain growth inhibition, stronger effect = higher value
Summary of the method: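 Steps: expose repair-defective yeast to compound; measure growth; express inhibition against vehicle-treated controls.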

[16] = NCI Yeast Anticancer Drug Screen. Data for the rad18 strain (AID 177); conditions: S. cerevisiae rad18 mutant growth inhibition, stronger effect = higher value
Summary of the method: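 Measured value is growth inhibition of a yeast strain bearing a DNA repair alteration, referenced to vehicle-treated cells.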

[17] = at 5.0 µM (retest, dose inferred, filed as 0.5)
[18] = at 50.0 µM (retest, dose inferred, filed as 5.0)

Measured: growth inhibition

COc1ccccc1NC(=O)c1ccc(Cl)cc1
inactive: [1]; at 1.2 µM 0% | [1]; at 3.7 µM 3% | [1]; at 11.0 µM 4% | [1]; at 33.0 µM 5% | [1]; at 100.0 µM 1% | [2]; at 1.2 µM -1% | [2]; at 3.7 µM 1% | [2]; at 11.0 µM 1% | [2]; at 33.0 µM 0% | [2]; at 100.0 µM -1% | [3]; at 1.2 µM 7% | [3]; at 3.7 µM 9% | [3]; at 11.0 µM 22% | [3]; at 33.0 µM 40% | [3]; at 100.0 µM 40% | [4]; at 1.2 µM -2% | [4]; at 3.7 µM -1% | [4]; at 11.0 µM 0% | [4]; at 33.0 µM -2% | [4]; at 100.0 µM -10% | [5]; at 1.2 µM 3% | [5]; at 3.7 µM 5% | [5]; [17] -13% | [5]; at 11.0 µM 8% | [5]; at 33.0 µM 6% | [5]; [18] 12% | [5]; at 50.0 µM 17.6% | [5]; at 100.0 µM 8% | [6]; at 1.2 µM -5% | [6]; at 3.7 µM -5% | [6]; [17] -6% | [6]; at 11.0 µM -7% | [6]; at 33.0 µM -6% | [6]; [18] -14% | [6]; at 50.0 µM 11.1% | [6]; at 100.0 µM -4% | [7]; at 1.2 µM 0% | [7]; at 3.7 µM -1% | [7]; at 11.0 µM 0% | [7]; at 33.0 µM 1% | [7]; at 100.0 µM 0% | [8]; [17] 3% | [8]; [18] 7% | [8]; at 50.0 µM 20.8% | [9]; at 1.2 µM -2% | [9]; at 3.7 µM 0% | [9]; at 11.0 µM -6% | [9]; at 33.0 µM -7% | [9]; at 100.0 µM -4% | [10]; [17] 23% | [10]; at 50.0 µM 16.9% | [11]; at 1.2 µM -5% | [11]; at 3.7 µM -5% | [11]; [17] -8% | [11]; at 11.0 µM -3% | [11]; at 33.0 µM 5% | [11]; [18] -10% | [11]; at 50.0 µM 23.9% | [11]; at 100.0 µM 7% | [12]; at 1.2 µM -1% | [12]; at 3.7 µM -2% | [12]; at 11.0 µM -2% | [12]; at 33.0 µM -3% | [12]; at 100.0 µM -2% | [13]; at 1.2 µM 0% | [13]; at 3.7 µM 1% | [13]; at 11.0 µM 4% | [13]; at 33.0 µM 3% | [13]; at 100.0 µM 3% | [14]; at 1.2 µM 0% | [14]; at 3.7 µM 1% | [14]; at 11.0 µM 2% | [14]; at 33.0 µM 3% | [14]; at 100.0 µM 2% | [15]; [17] -6% | [15]; [18] 11% | [15]; at 50.0 µM 0.15% | [16]; at 1.2 µM 3% | [16]; at 3.7 µM 3% | [16]; at 11.0 µM 1% | [16]; at 33.0 µM 3% | [16]; at 100.0 µM 2%
active: [10]; [18] 75%

O=C(NOC(=O)c1ccc([N+](=O)[O-])cc1)c1ccc(Cl)cc1
active: [1]; at 33.0 µM 89% | [1]; at 100.0 µM 97% | [2]; at 33.0 µM 84% | [2]; at 100.0 µM 96% | [3]; at 33.0 µM 85% | [3]; at 100.0 µM 94% | [4]; at 33.0 µM 90% | [4]; at 100.0 µM 97% | [5]; at 33.0 µM 83% | [5]; [18] 89% | [5]; at 50.0 µM 92.4% | [5]; at 100.0 µM 95% | [6]; at 33.0 µM 82% | [6]; [18] 93% | [6]; at 50.0 µM 92.7% | [6]; at 100.0 µM 97% | [7]; at 33.0 µM 88% | [7]; at 100.0 µM 97% | [8]; [18] 94% | [8]; at 50.0 µM 91.3% | [9]; at 33.0 µM 80% | [9]; at 100.0 µM 98% | [10]; [18] 96% | [10]; at 50.0 µM 89% | [11]; [18] 89% | [11]; at 50.0 µM 90% | [11]; at 100.0 µM 95% | [12]; at 33.0 µM 87% | [12]; at 100.0 µM 97% | [13]; at 33.0 µM 89% | [13]; at 100.0 µM 96% | [14]; at 33.0 µM 88% | [14]; at 100.0 µM 95% | [15]; [18] 96% | [15]; at 50.0 µM 89.7% | [16]; at 33.0 µM 90% | [16]; at 100.0 µM 96%
inactive: [1]; at 1.2 µM -1% | [1]; at 3.7 µM 4% | [1]; at 11.0 µM 31% | [2]; at 1.2 µM -30% | [2]; at 3.7 µM -31% | [2]; at 11.0 µM -9% | [3]; at 1.2 µM -19% | [3]; at 3.7 µM 23% | [3]; at 11.0 µM 68% | [4]; at 1.2 µM -58% | [4]; at 3.7 µM -33% | [4]; at 11.0 µM 1% | [5]; at 1.2 µM -36% | [5]; at 3.7 µM -40% | [5]; [17] 6% | [5]; at 11.0 µM 10% | [6]; at 1.2 µM -84% | [6]; at 3.7 µM -64% | [6]; [17] -4% | [6]; at 11.0 µM -15% | [7]; at 1.2 µM -52% | [7]; at 3.7 µM -27% | [7]; at 11.0 µM -7% | [8]; [17] 10% | [9]; at 1.2 µM -18% | [9]; at 3.7 µM 6% | [9]; at 11.0 µM 15% | [10]; [17] 36% | [11]; at 1.2 µM -19% | [11]; at 3.7 µM -18% | [11]; [17] 0% | [11]; at 11.0 µM -4% | [11]; at 33.0 µM 67% | [12]; at 1.2 µM -47% | [12]; at 3.7 µM -27% | [12]; at 11.0 µM 11% | [13]; at 1.2 µM -35% | [13]; at 3.7 µM -35% | [13]; at 11.0 µM -1% | [14]; at 1.2 µM -39% | [14]; at 3.7 µM -17% | [14]; at 11.0 µM 48% | [15]; [17] 14% | [16]; at 1.2 µM -11% | [16]; at 3.7 µM 2% | [16]; at 11.0 µM 43%

NCCCSc1ccccc1
inactive: [1]; at 1.2 µM -2% | [1]; at 3.7 µM -2% | [1]; at 11.0 µM -4% | [1]; at 33.0 µM -4% | [1]; at 100.0 µM -2% | [2]; at 1.2 µM -2% | [2]; at 3.7 µM -4% | [2]; at 11.0 µM -2% | [2]; at 33.0 µM -3% | [2]; at 100.0 µM -3% | [3]; at 1.2 µM -3% | [3]; at 3.7 µM -1% | [3]; at 11.0 µM -4% | [3]; at 33.0 µM -8% | [3]; at 100.0 µM -6% | [4]; at 1.2 µM -3% | [4]; at 3.7 µM -4% | [4]; at 11.0 µM -4% | [4]; at 33.0 µM 13% | [4]; at 100.0 µM -1% | [5]; at 1.2 µM -3% | [5]; at 3.7 µM -2% | [5]; [17] 2% | [5]; at 11.0 µM -2% | [5]; at 33.0 µM -3% | [5]; [18] -19% | [5]; at 50.0 µM -25.2% | [5]; at 100.0 µM -2% | [6]; at 1.2 µM -1% | [6]; at 3.7 µM 0% | [6]; [17] -8% | [6]; at 11.0 µM 1% | [6]; at 33.0 µM 0% | [6]; [18] -30% | [6]; at 50.0 µM 14.7% | [6]; at 100.0 µM 0% | [7]; at 1.2 µM -2% | [7]; at 3.7 µM -1% | [7]; at 11.0 µM -1% | [7]; at 33.0 µM -1% | [7]; at 100.0 µM -1% | [8]; [17] -11% | [8]; [18] -6% | [8]; at 50.0 µM -1.9% | [9]; at 1.2 µM -4% | [9]; at 3.7 µM -3% | [9]; at 11.0 µM 0% | [9]; at 33.0 µM -4% | [9]; at 100.0 µM -5% | [10]; [17] -3% | [10]; [18] 37% | [10]; at 50.0 µM 34.4% | [11]; at 1.2 µM -2% | [11]; at 3.7 µM -3% | [11]; [17] 8% | [11]; at 11.0 µM -1% | [11]; at 33.0 µM -1% | [11]; at 50.0 µM -0.3% | [11]; at 100.0 µM -4%
active: [11]; [18] 78%
